Experimental data from PubChem BioAssay (NCATS).
Records with an inconclusive call do not appear. Values without a mark were called inactive. Calls of active or inactive are those of the source. The call rests on the fitted dose curve; in most records, active means well fitted inhibition curve with a large enough effect in the repeat runs; inconclusive means weak or mixed curves; inactive means no such curve, though single readings can be large or run the other way.

Target: Cytochrome P450 2C9 (Homo sapiens) (UniProt P11712)
Sequence (P11712 whole entry, looked up): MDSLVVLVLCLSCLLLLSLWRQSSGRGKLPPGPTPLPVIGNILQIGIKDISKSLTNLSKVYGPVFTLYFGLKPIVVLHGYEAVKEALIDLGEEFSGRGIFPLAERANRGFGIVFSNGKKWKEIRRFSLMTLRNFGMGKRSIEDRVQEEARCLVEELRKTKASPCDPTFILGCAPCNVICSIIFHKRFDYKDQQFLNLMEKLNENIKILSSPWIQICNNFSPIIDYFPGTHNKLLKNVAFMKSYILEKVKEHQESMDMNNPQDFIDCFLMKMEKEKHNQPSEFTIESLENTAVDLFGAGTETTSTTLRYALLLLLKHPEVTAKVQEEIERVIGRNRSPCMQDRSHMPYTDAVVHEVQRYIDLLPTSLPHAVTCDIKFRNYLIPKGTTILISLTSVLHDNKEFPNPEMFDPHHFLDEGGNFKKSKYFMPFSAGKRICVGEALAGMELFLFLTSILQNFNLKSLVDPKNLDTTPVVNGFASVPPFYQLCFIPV
Experiment: Cytochrome P450 family 2 subfamily C member 9 (CYP2C9) small molecule antagonists: luciferase biochemical (cell-free) qHTS assay (AID 1645842); further: nearly all actives have a fitted effect of over 55% in size
Settings: P450-Glo CYP2C9 enzyme assay, luciferin luminescence; series mostly up to 57.4 µM; activity change, negative = inhibition: at the top concentration
Protocol: National Center for Advancing Translational Sciences [NCATS] Assay Overview: Cytochrome P450 (CYP) enzymes are membrane-bound hemeproteins that play a key role in metabolism of drugs and xenobiotics. Assaying the effect of chemicals on CYP isozymes is useful to minimize the adverse drug reactions and toxicities in drug development process. Chemical compounds were tested for their effect on CYP enzyme activities by using P450-Glo (TM) screening systems (Promega Corporation, Madison, WI). These systems provide a luminescent method containing proluciferin substrates and are converted to luciferin products by CYP isozymes. The luciferin products formed are detected with a luciferin detection reagent, and the amount of light produced is proportional to CYP activity. P450-Glo (TM) CYP2C9 screening system (Catalog. No. V9790) was used to detect the compounds that interfere in CYP2C9 activity.
Assay Protocol Summary: Two ul of enzyme-substrate mix supplemented with 0.4% Bovine Serum Albumin was dispensed into medium binding white/solid 1536-well plates (Greiner Bio-One North America Inc., Monroe, NC) using a Flying Reagent Dispenser (FRD, Aurora Discovery, San Diego, CA). […] The assay plates were incubated at room temperature for 10 min. Then 2 ul of NADPH regeneration solution was added to each well of the assay plates using an FRD and incubated at 37C for 1 h. The reaction was stopped by adding 4 ul of detection reagent using an FRD and after 20 min incubation at room temperature, the luminescence signal was measured using a ViewLux plate reader (Perkin Elmer, Shelton, CT). Data were expressed as relative luminescence units.
On the % scale 0 is the no-effect control and ±100 the full control effect; potency means the concentration at half of the fitted maximal effect.

SMILES	activity change, negative = inhibition [%]	Potency
CCn1c(=O)c(-c2ccc(Cl)cc2Cl)cc2cnc(Nc3ccc(N4CCNCC4)c(F)c3)nc21	1.81	–
O=C(Nc1ccc(N(Cc2ccsc2)C(=O)Cn2nnc3ccccc32)cc1)C1CC1	–	1.51 µM (active)
CCn1c(=O)n([C@H]2CCCN(c3nccc(-c4cc5ccccc5o4)n3)C2)c2ccccc21	–	1.69 µM (active)
O=C(NCCN1CCC(n2c(=O)[nH]c3ccccc32)CC1)c1ccc2ccccc2c1	–	7.56 µM (active)
Fc1ccc(-c2nc(-c3ccccc3F)[nH]c2-c2ccncc2)cc1	–	1.69 µM (active)
CC(C)S(=O)(=O)NC[C@H](C)c1ccc(-c2ccc(CCNS(C)(=O)=O)cc2)cc1	–	10.7 µM (active)
COc1ccc(C2(CNC(=O)c3ccc(NC(=O)c4ccco4)cc3)CCOCC2)cc1	2.82	–
Cc1c(NC(=O)c2cc3c(s2)CCCC3)cccc1-c1cn(C)c(=O)c(Nc2ccc(C3C(=O)N(C)CCN3C)cc2)n1 (stereo not given)	–	1.2 µM (active)
CCC(C)c1ccc(NC(=O)Cn2cnc3c2c(=O)n(C)c(=O)n3C)cc1 (stereo not given)	–	12 µM (active)
O=c1[nH]c2ccc(C#CCN3CCC(Cc4ccccc4)CC3)cc2[nH]1	–	7.56 µM (active)
Cc1cc(Nc2nc(-c3ccccc3)nc3ccccc23)n[nH]1	–	10.7 µM (active)
O=C(N[C@H]1CCN(C(=O)c2cc(C(F)(F)F)cc(C(F)(F)F)c2)[C@H](Cc2ccc(Cl)cc2)C1)c1ccnc2ccccc12	–	10.7 µM (active)
CCN(CC)C(=O)c1ccc(Nc2nc(OCC3CCCCC3)c3[nH]cnc3n2)cc1	–	10.7 µM (active)
CC(C)CCNC(=O)c1ccc2c(c1)nc(Nc1n[nH]c3ccc(-c4ccccc4OC(F)(F)F)cc13)n2C1CCC(O)CC1 (stereo not given)	–	9.52 µM (active)
O=C(Nc1cc(C(F)(F)F)ccc1N1CCCCC1)c1ccncc1	–	2.13 µM (active)
COc1ccc(C#Cc2ccc(C(=O)N3CCC[C@@H](CO)C3)cc2)cc1	–	21.3 µM (active)
CC(C)(C[C@@](O)(Cc1cc2ccncc2[nH]1)C(F)(F)F)c1cc(F)ccc1O	–	0.301 µM (active)
CN(C)[C@@H]1CCc2[nH]c3ccc(NC(=O)c4ccc(F)cc4)cc3c2C1	4.19	–
Cc1csc(N(C(=O)CSc2ccc(-c3ccccc3)nn2)C2CC2)n1	–	10.7 µM (active)
CC[C@H](C(=O)Nc1ccccc1N1CCCC1)c1ccccc1	–	7.56 µM (active)

SMILES	activity change, negative = inhibition [%]	Potency
CN(C)C(=O)C(=O)c1cn(C)c2cc(Cl)c(C(=O)N3CCC(Cc4ccc(F)cc4)CC3)cc12	7.11	–
COC(C)=O	-2.61	–
N#Cc1cc(CN2CCC(Nc3ncnc4sc(Cl)cc34)CC2)ccc1F	-0.947	–
CCC(C)CNCC(=O)N1CCc2sccc2C1COc1cccc(C)c1 (stereo not given)	–	13.5 µM (active)
OC1(CN2CCC(COc3noc4cccc(O[C@@H]5CCOC5)c34)CC2)CCOCC1	–	9.52 µM (active)
O=C1C(Cc2ccc(O)cc2)N2C(=O)CCN(C(=O)NCc3ccccc3)C2CN1Cc1cccc2ccccc12 (stereo not given)	–	10.7 µM (active)
COc1cc2c(cc1NS(=O)(=O)c1ccc(Br)cc1C)n(C)c(=O)n2C	–	1.69 µM (active)
CC(C)(C)c1ccc(C(=O)Nc2cc(Cl)c(Br)cc2C(=O)O)cc1	–	16.9 µM (active)
OC(c1ccc(-c2ccc(CN3CCN(Cc4ccncc4)CC3)cc2)c(F)c1)(C(F)(F)F)C(F)(F)F	–	1.34 µM (active)
O=P(O)(O)OC(CO)CO	3.44	–
CNC(C)C(=O)NC(C(=O)N1CCCC1C(=O)Nc1snnc1-c1ccccc1)C1CCCCC1 (stereo not given)	-15	–
O=C(Nc1ccc(-c2ccnc(Nc3ccc(N4CCOCC4)cc3)n2)cc1)C1CCCN1 (stereo not given)	–	2.13 µM (active)
Cc1cn2c(n1)Cc1ccc(Cl)cc1C(c1ccc(N)cc1)=N2	–	12 µM (active)
CCCc1ccc(OCC(=O)N(Cc2nc(-c3cccnc3)no2)C(C)C)cc1	–	2.13 µM (active)
CCOc1ccc(-n2c([C@@H](C)N(Cc3cccnc3)C(=O)Cc3ccc(OC(F)(F)F)cc3)nc3ncccc3c2=O)cc1	–	0.952 µM (active)
C#CCNCc1cc2cc(OCc3ccccc3)ccc2[nH]1	–	3.79 µM (active)
Cn1ncc(Cl)c1-c1cc(C(=O)N[C@H](CN)Cc2ccc(F)c(F)c2)sc1Cl	–	13.5 µM (active)
COc1nc2ccc(Br)cc2cc1[C@@H](c1ccccc1)[C@@](O)(CCN(C)C)c1cccc2ccccc12	–	3.79 µM (active)
CCOc1ccc(-n2c(C(C)N(Cc3cccnc3)C(=O)Cc3ccc(F)c(C(F)(F)F)c3)nc3ncccc3c2=O)cc1 (stereo not given)	–	4.77 µM (active)
C=CCCN1CCC2(CC1)CN(C(=O)c1c(F)cccc1F)c1ccc(Cl)cc12	–	13.5 µM (active)
